Assay results reported in PubChem BioAssay (NCATS).
Inconclusive results are not listed. Entries that show only a call come without a potency. Activity calls are given as the source filed them. Calls follow the shape of the dose curve; as a rule, active = well fitted inhibition curve with a large enough effect; inconclusive = small, poorly fitted or top-dose-only effect; inactive = flat fitted curve, though single readings scatter.

These molecules were tested on MCC-26 (assay: qHTS assay to identify novel small-molecules to repurpose for Merkel cell carcinoma treatment (AID 1296009; also: nearly all actives have a fitted effect of over 60% in size)). Conditions: MCC and control cell lines, CellTiter-Glo viability, 72 h; series mostly up to 46 µM.
Text: MCC is a rare and aggressive neuroendocrine skin cancer with limited treatment options. Approximately 80% of MCCs have the Merkel cell polyomavirus (MCPyV) DNA integrated into the host genome (virus-positive: VP-MCC) and viral oncogenes drive oncogenesis. The remaining MCCs are virus-negative (VN-MCC) and are caused by UV mutagenesis. To identify novel treatments for VP-MCC and/or VN-MCC we screened three VP-MCC cell lines (WAGA, MKL-1, MKL-2), three VN-MCC cell lines (MCC-13, MCC-26, UISO), and four immortalized, non-transformed control cell lines (HaCaT, HEK293T, CRL7250, NIH-3T3) against ~2,400 compounds in the NCGC Pharmaceutical Collection (NPC) and ~1,900 compounds in the Mechanism Interrogation PlatE (MiPE). Using cell viability as a readout (CellTiter-Glo assay) we found both overlapping and distinct drugs that can be repurposed for the treatment of VP-MCC and VN-MCC.
A high-throughput screen was conducted in 1536-well white flat bottom plates (Corning) on a Kalypsys robotic system. Cell lines WAGA, MKL-1, MKL-2, MCC-13, MCC-26, UISO, HaCaT, HEK293T, CRL7250, and NIH-3T3 were screened against 2 small molecule annotated drug libraries NPC and MIPE in dose response (8 and 11 pt. respectively) measuring cell viability after 72 hours of incubation. […] A 1,536 pintool (Kalypsys) was used to transfer 23 nL of compound in DMSO to the 1,536-well assay plates. After 72 hr incubation at 37 degree celsius, 2.5 uL of CellTiter-Glo (Promega) was dispensed into each well using a BiorapTR. Plates were incubated at room temperature for 10 min, transferred to a ViewLux (PerkinElmer) and the luminescence was recorded using an exposure time of 2 seconds. Relative luminescence units (RLUs) were normalized to in-plate controls (no cells as a positive (cytotoxicity) control, DMSO as negative control) and the normalized data was processed using NCATS in-house software.
`C[C@]12CC[C@@H]3c4ccc(OC(=O)N(CCCl)CCCl)cc4CC[C@H]3[C@@H]1CC[C@@H]2O` was tested, and the Potency was “inactive”.
For `CC(C)C[C@H](CN)CC(=O)O`, the Potency was “inactive”.
In the case of `COC(=O)C(Cl)C(=O)OC`, the Potency is reported as “inactive”.
In the case of `Nc1nc(N)nc(NC2CC2)n1`, the Potency is reported as “inactive”.
In the case of `CCC(CC)(CNC(=O)CCCO)c1cccc(OC)c1`, the Potency is reported as “inactive”.
With `CC(=O)C1CCOC1=O` (stereo not given) the Potency was “inactive”.
With `COC1CC(=C(c2cccs2)c2cccs2)C[N+](C)(C)C1` (stereo not given) the Potency was “inactive”.
In the case of `CN1CCC(O)(c2ccc(F)cc2)C(C(=O)c2ccc(F)cc2)C1` (stereo not given), the Potency is reported as “inactive”.
For `CCCCCCCCCC(=O)O[C@H]1CC[C@H]2[C@@H]3CCC4=CC(=O)CC[C@@H]4[C@H]3CC[C@]12C`, the Potency was “inactive”.
In the case of `C[C@H]1[C@@H]2Cc3ccc(O)cc3[C@@]1(C)CCN2C`, the Potency is reported as “inactive”.
`CCN(CC)C(=O)[C@@H]1C=C2c3cccc4[nH]cc(c34)C[C@H]2N(C)C1` was tested, and the Potency was “inactive”.
In the case of `CCc1cc2c(s1)-n1c(C)nnc1CN=C2c1ccccc1Cl`, the Potency is reported as “inactive”.
For `C[C@]12CC[C@H]3[C@@H](CCC4=CC(=O)CC[C@@H]43)[C@@H]1CC[C@@H]2OC(=O)CCC1CCCCC1`, the Potency was “inactive”.
In the case of `CCC(C)(C)c1ccc(O)cc1`, the Potency is reported as “inactive”.
For `CC[N+]1(CC)CCC(OC(=O)C(O)(c2ccccc2)c2ccccc2)C1` (stereo not given), the Potency was “inactive”.
For `COc1c2c(cc3c1OCO3)CCN(C)C2`, the Potency was “inactive”.
With `O=P1(N(CCCl)CCCl)NCCCO1` (stereo not given) the Potency was “inactive”.
With `[N-]=[N+]=CC(=O)OC[C@H](N)C(=O)O` the Potency was “inactive”.
For `Nc1ccccc1C(=O)O`, the Potency was “inactive”.
For `CC(C(=O)c1ccccc1)N(C)C` (stereo not given), the Potency was “inactive”.
For `C[C@]12CCC(=O)C=C1CC[C@@H]1[C@@H]2CC[C@]2(C)C(=O)CC[C@@H]12`, the Potency was “inactive”.
In the case of `COc1cccc(C(=O)CCN[C@@H](C)[C@H](O)c2ccccc2)c1`, the Potency is reported as “inactive”.
`COC(=O)[C@@H](N)CCCN/C(N)=N/[N+](=O)[O-]` was tested, and the Potency was “inactive”.
With `C[N+]1(CCF)[C@@H]2CC[C@H]1CC(OC(=O)C(O)(c1ccccc1)c1ccccc1)C2` (stereo not given in full) the Potency was “inactive”.
With `COc1cccc([C@@]2(O)CCCC[C@@H]2CN(C)C)c1` the Potency was “inactive”.
`CCCCC/C=C\C/C=C\C/C=C\C/C=C\CCCC(=O)NCC(=O)O` was tested, and the Potency was “inactive”.
With `CCOP(=S)(OCC)Oc1ccc2c(C)c(Cl)c(=O)oc2c1` the Potency was “inactive”.
In the case of `O=C1OC(c2ccc(O)c(S(=O)(=O)O)c2)(c2ccc(O)c(S(=O)(=O)O)c2)c2c(Br)c(Br)c(Br)c(Br)c21`, the Potency is reported as “inactive”.
With `O=C1OC(CCN2CCCCC2)OC1(c1ccccc1)c1ccccc1` (stereo not given) the Potency was “inactive”.
For `CCC1(c2ccccc2)C(=O)N(COC)C(=O)N(COC)C1=O`, the Potency was “inactive”.
With `COc1ccc2c(c1OC)C(=O)O[C@H]2[C@@H]1c2cc3c(cc2CCN1C)OCO3` the Potency was “inactive”.
In the case of `CN1C(=O)COc2c(C(=O)NC3CN4CCC3CC4)cc(Cl)cc21` (stereo not given), the Potency is reported as “inactive”.
`c1ccc2c(c1)sc1ccccc12` was tested, and the Potency was “inactive”.
`CCN[C@@H](C)Cc1cccc(C(F)(F)F)c1` was tested, and the Potency was “inactive”.
`C[C@@H]1CC2=CC(=O)CC[C@@H]2[C@H]2CC[C@@]3(C)[C@@H](CC[C@]3(C)O)[C@@H]21` was tested, and the Potency was “inactive”.
`NC1=NC(=O)C(c2ccccc2)O1` (stereo not given) was tested, and the Potency was “inactive”.
`CCCN(CCC)C(=O)Cc1c(-c2ccc(Cl)cc2)nc2ccc(Cl)cn12` was tested, and the Potency was “inactive”.
In the case of `COc1cc(CC(C)N)cc(OC)c1OC` (stereo not given), the Potency is reported as “inactive”.
`CCN(CC)CCc1c[nH]c2ccccc12` was tested, and the Potency was “inactive”.
`CC(=O)NC1CCSC1=O` (stereo not given) was tested, and the Potency was “inactive”.
